# Assay results published in article PMC4336329 (PLoS ONE, 2015).
# Among all 310,000 compounds or so, about 14,000 (4.5%) showed an effect of 50% or more. Effects have a minus sign here. Many of the other results were omitted from the sample, so strong results are more common in it than they were.
# Target: human ether-à-go-go-related gene (hERG) potassium channel (human, UniProt Q12809)
# Assay: primary screen, population patch clamp on CHO cells stably expressing hERG; higher = less effect of the substance
# 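Further: peak tail current of the secondary pulse compared with the same well before compound.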
# human ether-à-go-go-related gene (hERG) potassium channel, sequence (Q12809 whole entry, looked up): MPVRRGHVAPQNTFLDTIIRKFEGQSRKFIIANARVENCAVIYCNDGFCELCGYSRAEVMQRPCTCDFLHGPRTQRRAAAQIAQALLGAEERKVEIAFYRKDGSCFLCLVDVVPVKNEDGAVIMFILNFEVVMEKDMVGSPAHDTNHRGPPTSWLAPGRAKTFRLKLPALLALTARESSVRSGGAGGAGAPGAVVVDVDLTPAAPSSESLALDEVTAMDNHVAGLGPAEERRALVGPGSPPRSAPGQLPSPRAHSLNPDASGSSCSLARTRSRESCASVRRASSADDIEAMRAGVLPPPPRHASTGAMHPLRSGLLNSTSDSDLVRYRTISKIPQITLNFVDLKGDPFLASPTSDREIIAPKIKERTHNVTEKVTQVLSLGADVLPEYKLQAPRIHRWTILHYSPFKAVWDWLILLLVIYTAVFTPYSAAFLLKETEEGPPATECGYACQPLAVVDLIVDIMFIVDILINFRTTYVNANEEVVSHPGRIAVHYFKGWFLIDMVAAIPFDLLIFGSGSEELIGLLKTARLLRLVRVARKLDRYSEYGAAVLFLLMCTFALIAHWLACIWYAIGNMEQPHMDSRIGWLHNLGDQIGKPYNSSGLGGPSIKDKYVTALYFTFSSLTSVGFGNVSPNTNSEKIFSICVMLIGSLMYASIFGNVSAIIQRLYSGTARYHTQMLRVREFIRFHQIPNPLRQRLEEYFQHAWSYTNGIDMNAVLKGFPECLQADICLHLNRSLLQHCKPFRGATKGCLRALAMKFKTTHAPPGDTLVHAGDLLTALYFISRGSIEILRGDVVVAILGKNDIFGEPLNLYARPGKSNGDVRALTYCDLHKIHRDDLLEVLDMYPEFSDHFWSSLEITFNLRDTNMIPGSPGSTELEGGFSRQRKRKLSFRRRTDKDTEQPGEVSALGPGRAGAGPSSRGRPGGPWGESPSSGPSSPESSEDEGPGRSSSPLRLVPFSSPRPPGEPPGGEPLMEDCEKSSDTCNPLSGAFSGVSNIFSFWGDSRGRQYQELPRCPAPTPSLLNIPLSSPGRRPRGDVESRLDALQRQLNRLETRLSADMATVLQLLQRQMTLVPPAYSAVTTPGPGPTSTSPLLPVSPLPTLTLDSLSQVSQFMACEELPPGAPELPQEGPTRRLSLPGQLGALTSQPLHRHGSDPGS
row,SMILES,"hERG current change (%, negative = inhibition) at 10uM [%]"
1,COc1ccc(CN2CCN(CC3CC3)CC2CCO)cc1C (stereo not shown),-0.194
2,Cl.N=c1n(CCO)c2ccccc2n1Cc1ccccc1Cl,-20
3,CN(c1ccc(OCC(=O)OCC(=O)Nc2c(F)c(F)c(F)c(F)c2F)cc1)S(=O)(=O)c1ccc(F)cc1,8.61
4,Cc1ccc(/C(O)=C2/C(=O)C(=O)N(c3ccccn3)C2c2ccc([N+](=O)[O-])cc2)cc1 (stereo not shown),8.83
5,CCN(CC(=O)NCc1ccc(Cl)cc1)C(=O)CSc1ccccc1,-65.6
6,O=C(COc1ccccc1O)N1CCN(C(=O)c2ccco2)CC1,-24.8
7,O=C(CCN1CCN(c2ccccc2F)CC1)Nc1ccc2c(c1)OCO2,-27.6
8,O=C(OCc1nc2ccsc2c(=O)[nH]1)c1ccc(Cl)s1,-5.59
9,Cc1c(NC(=O)C(C)N(c2ccccc2)S(C)(=O)=O)c(=O)n(-c2ccccc2)n1C (stereo not shown),18.7
10,COc1ccc(C2CC(c3ccccc3)=NN2C(=O)CCC(=O)O)cc1 (stereo not shown),8.77
11,COCCC(=O)N1CCCC(C(=O)c2ccc3c4c(cccc24)CC3)C1 (stereo not shown),-17.8
12,O=C(/C=C/c1ccccc1[N+](=O)[O-])N1CCN(c2ccc(F)cc2)CC1,-56.5
13,CC(C)c1ccc(C(=O)N2CCCN(C(=O)c3ccc(C(C)C)cc3)CC2)cc1,-32.9
14,CCOC(=O)c1c(-c2ccc(OC)cc2)csc1NC(=O)CCN1CCOCC1,-53.2
15,CCCN(CC(=O)Nc1ccccc1C)C(=O)CCl,-0.969
16,O=C(Nc1ccc(F)cc1)Nc1cc(S(=O)(=O)N2CCOCC2)ccc1N1CCCC1,-97.4
17,CCOc1ccc(-c2cc(C)[n+](CCc3ccc(OC)c(OC)c3)c(-c3ccc(OCC)cc3)c2)cc1.[O-][Cl+3]([O-])([O-])[O-],-83.1
18,O=C(CSCC(=O)N1CCCc2ccccc21)Nc1nc(-c2ccccc2)cs1,12.4
19,CC(C)Cc1nnc(NC(=O)CCC(=O)N2CCN(c3ccccc3F)CC2)s1,17
20,O=C(CN1C(=O)C2CCCCC2C1=O)Nc1nc(-c2ccc(F)cc2)cs1 (stereo not shown),5.21
21,CCc1nn(CCCC(=O)N2CCc3ccccc3C2)c(=O)c2cc3occc3n12,-29
22,Cn1c(=O)c2c(SCc3ccccn3)nc(CC(C)(C)C)nc2n(C)c1=O,-79.4
23,O=C(NCc1ccccc1)c1ccc(Br)o1,8.67

row,SMILES,"hERG current change (%, negative = inhibition) at 10uM [%]"
1,Cc1ccc(CNC(=O)c2cc(-c3ccccc3C)n(CC3CC(c4cccc([N+](=O)[O-])c4)=NO3)n2)cc1 (stereo not shown),13.6
2,CSC1=NC2(CC(c3ccccc3)Oc3cc(O)ccc32)CC(C)(C)N1 (stereo not shown),-76.1
3,CCOC(=O)N1CCC(N2C(=O)c3ccccc3C2Nc2ccc(S(=O)(=O)N(CC)CC)cc2)CC1 (stereo not shown),-62.6
4,Cc1ccc(/C=C/C(=O)O)cc1S(=O)(=O)N(CCO)CCO,8.09
5,CCCCc1cc(=O)oc2cc(OCC(=O)N3CCc4ccccc43)ccc12,6.81
6,O=[N+]([O-])c1ccc(S(=O)(=O)N2CCN(c3ccnc4cc(Cl)ccc34)CC2)cc1,-73.5
7,CCOC(=O)N1CCN(S(=O)(=O)c2ccc(Cl)cc2)CC1,0.615
8,Cc1cc(-c2cc(C(=O)NC3CCCC3)on2)nc(NC2CCCC2)n1,4.57
9,CCN1CCN(C(=O)C2CCN(c3nnc(-n4c(C)ccc4C)s3)CC2)CC1,-13
10,O=C([O-])c1cc(=O)[nH]c2ccc(S(=O)(=O)Nc3ccc(F)cc3)cc12.[K+],23.5
11,COCCCn1c(C)nnc1SCC(=O)NNC(=O)COc1ccc(Cl)cc1,22.6
12,CC(C)c1cc(=O)n2[nH]c(SCc3ccccc3Cl)nc2n1,23.7
13,Cc1ccc2c(c1)NC(=O)C(CC(=O)NCCCN1CCc3ccccc3C1)O2 (stereo not shown),-65.7
14,CC1CCN(C(=O)C2CCCN(c3ncnc4c3nc3n4CCCCC3)C2)CC1 (stereo not shown),-41.5
15,Cc1nnc2c(N3CCN(C(=O)c4ccco4)CC3)nc3ccccc3n12,-33.1
16,O=C(CNC(=O)C12CC3CC(CC(C3)C1)C2)N/N=C\c1ccco1,5.05
17,N=c1c(C(=O)NCc2ccco2)cc2c(=O)n3ccccc3nc2n1CCc1ccccc1,-76.7
18,COc1ccc(OC)c(C2=NOC(C(=O)NCc3cccnc3)C2)c1 (stereo not shown),-62
19,Cc1ccc(C(C)NC(=O)C23CC4CC(CC(C4)C2)C3)cc1 (stereo not shown),11.4
20,CCCCCCn1c(SCC(=O)c2ccccc2)nc2c1c(=O)[nH]c(=O)n2C,-26
21,COc1ccc(C(=O)NCCSc2ccc(C)cc2)cc1,-11
22,Cn1c(-c2ccc(F)cc2)cnc1NCc1ccccc1F.O=C(O)C(=O)O,-27.3
23,CC1CCCC(C)N1C(=O)Cn1cc(C#N)c2ccccc21 (stereo not shown),9.8

row,SMILES,"hERG current change (%, negative = inhibition) at 10uM [%]"
1,CCc1ccc(NC(=O)Nc2ccncc2)cc1,-20.9
2,CC(=O)N1CCc2cc(S(=O)(=O)NC(C(=O)Nc3nc(C)cs3)C(C)C)ccc21 (stereo not shown),8.38
3,COc1cccc(N2CCN(C(=O)c3cc4c(=O)n(Cc5ccccc5)ccc4nc3C)CC2)c1,-49.8
4,CCOc1ccccc1Nc1ccnc2cc(Cl)ccc12,-57.2
5,Cc1nc2ccccn2c1C(=O)N/N=C/c1ccc(CNC(=O)C(=O)Nc2ccccc2)o1,-50.3
6,CC(C)(O)c1ccc2c(c1)CCC1C(C)(C(=O)O)CCCC21C (stereo not shown),4.17
7,CCOC(=O)c1cnn(CCOC(=O)c2ccc(F)cc2)c1NC(=O)c1ccc(F)cc1,-19.4
8,CC(=O)c1ccc(N/N=C2/CCCNC2=O)cc1,11.3
9,Cc1ccc(N(CC2=NCCN2)c2cccc(O)c2)cc1.Cl,-58.3
10,CCCCNC(=O)N1CCN(C/C=C/c2ccccc2)CC1,-29.9
11,C=CCn1c(O)c(C(C)=NC2CC2)c(=O)[nH]c1=O,9.27
12,COc1ccc(C)cc1NC(=O)CCCN1C(=O)C(c2ccccc2)Oc2cccnc21 (stereo not shown),2.21
13,COc1ccc(CNC(=O)[C@@H]2CC=C[C@@H]3CCN(Cc4ccc(Cl)c(Cl)c4)C(=O)[C@@H]32)cc1,-8.85
14,Cc1ccc(C)c(N2CCN(c3ncccc3[N+](=O)[O-])CC2)c1,2.42
15,CC(=O)N1N=C(c2ccccc2)CC1c1ccc2c(c1)OCO2 (stereo not shown),1.98
16,Cc1ccccc1C1=NC(C(F)(F)F)(C(F)(F)F)c2c(n(C)c(=O)n(C)c2=O)N1,3.5
17,O=C(Nc1ccc(C(F)(F)F)cc1)c1csc(-c2ccncc2)n1,-25.4
18,Cc1ccc(Cn2c(SCC(=O)NCC3CCCO3)nc3c2c(=O)n(C)c(=O)n3C)cc1 (stereo not shown),-28.4
19,O=C(CC1NCCNC1=O)Nc1ccc(Oc2ccccc2)cc1 (stereo not shown),25.6
20,Cc1ccc(CN2CCNC(=O)C2CC(=O)N(Cc2c(C)nn(C)c2C)C2CC2)o1 (stereo not shown),23.9
21,CCN(CC)c1ccc(NC(=O)CSc2nnc(N)s2)cc1C,2.78
22,COc1cc2c(cc1OC)C1=C(C#N)CCC(=O)N1CC2,5.55
23,CCCCCCCC(=O)NNC(=O)c1ccc([N+](=O)[O-])cc1,-20.6

row,SMILES,"hERG current change (%, negative = inhibition) at 10uM [%]"
1,O=C(CN(Cc1ccccc1)S(=O)(=O)c1ccccc1)NC1CC1,-3.03
2,O=C(Nc1ccccc1)c1cc(S(=O)(=O)N2CCCCC2)ccc1N1CCOCC1,1.08
3,CCCc1nc(SCc2ccccc2Cl)n[nH]1,10.7
4,Cc1c(NC(=O)C2CC(c3c(F)cccc3Cl)=NO2)c(=O)n(-c2ccccc2)n1C (stereo not shown),14.7
5,CCOC(=O)c1c(C)sc2c1N(C(=O)CCl)c1cc(Cl)ccc1S2,-3.3
6,O=C(CSc1ccc2nnc(-c3cccs3)n2n1)N1CCCC1,-43.4
7,Cc1sc2nc(CN3CCCC3)nc(N3CCC(C(N)=O)CC3)c2c1C,-3.64
8,O=C(NCCN1CCOCC1)c1ccccc1[N+](=O)[O-],1.06
9,CCCCn1c(N)c(N(CC(C)C)C(=O)c2cccc(S(=O)(=O)N3CC(C)OC(C)C3)c2)c(=O)[nH]c1=O (stereo not shown),21.6
10,Cc1ccccc1NC(=O)c1cccc(Cn2cc(Br)c([N+](=O)[O-])n2)c1,-3.63
11,Cc1cc(C)nc(N2CCC(C(=O)NCc3ccccc3)CC2)n1,3.44
12,Cc1cc2nc3c(nc2cc1C)CCCC3,15.9
13,CC(C(=O)NC1CCCCC1)N1CCN(S(=O)(=O)c2cccs2)CC1 (stereo not shown),-9.2
14,CN1CCN(S(=O)(=O)c2ccc3c4c(cccc24)C(=O)N3)CC1,-0.59
15,C=CCOC(=O)C1=C[C@H](c2cn(C(C)=O)c3ccccc23)C[C@H](OCCCCO)O1,-38.7
16,O=C(NCc1ccc(Cl)cc1)N1CCN(Cc2ccccc2)CC1,-29.9
17,O=C(CCC1N=C2c3ccccc3N=C(SCc3cccc(Cl)c3)N2C1=O)NCc1ccco1 (stereo not shown),-42.2
18,CC(C)=CCCC(C)CN(C)CCc1ccccn1 (stereo not shown),-65.4
19,CCc1ccc(N2CCN(C(=O)c3ccc4c(c3)OCO4)CC2)cc1,-50.3
20,CN(C)CCCn1c(NC(=O)C2CCCCC2)nc2ccccc21,-27.3
21,O=[N+]([O-])c1cc(/C=N\O)ccc1Oc1ccc(F)cc1,-72.1
22,CCN(CC)CCCn1c2c(c(SCC(=O)Nc3nccs3)nc1=O)CCC2,-32
